The nature of assay [1]: qHTS RealTime-Glo MT Cell Viability Assay in HEK293 cells - 0 hour (AID 1224880). Note: top concentration of the series differs between compounds; nearly all actives have a fitted effect of over 45% in size. Conditions: RealTime-Glo luminescence; series mostly up to 76.8 µM. The gist of the method: (§1)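 Cells were seeded together with NanoLuc luciferase and a prosubstrate that viable cells reduce to a luciferase substrate. After a 5 h incubation at 37 C/5% CO2, compounds were added and luminescence was measured repeatedly during 40 h of treatment.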
In general terms: Quantitative high-throughput screening tests each substance at several concentrations.

A short description of assay [2]: A CellTox Green Cytotoxicity Assay to monitor cytotoxicity in HEK293 cells - 32 hour (AID 1224881). Note: nearly all actives have a fitted effect of over 40% in size. To be noted: CellTox Green fluorescence; series mostly up to 76.8 µM. A digest of the protocol:
(§2)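 Nonlytic real-time cytotoxicity: HEK293 + CellTox Green reagent plated, 5 h preincubation, pintool compound addition (23 nL in DMSO), 37 C for 40 h, fluorescence measured at successive time points.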

Assay [3] can be described thus: A CellTox Green Cytotoxicity Assay to monitor cytotoxicity in HepG2 cells - 0 hour (AID 1224882). Note: nearly all actives have a fitted effect of over 35% in size. Conditions: CellTox Green fluorescence; series mostly up to 76.8 µM. A digest of the protocol:
(§3)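 Read-out is fluorescence of a cyanine dye excluded from live cells that stains DNA of dead HepG2 cells, with signal proportional to cytotoxicity. Plates were read at 0, 8, 16, 24, 32 and 40 h after compound addition.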

Assay [4] can be described thus: A CellTox Green Cytotoxicity Assay to monitor cytotoxicity in HepG2 cells - 32 hour (AID 1224883). Note: nearly all actives have a fitted effect of over 50% in size. To be noted: CellTox Green fluorescence; series mostly up to 76.8 µM. A digest of the protocol:
as §3

Assay [5] can be described thus: A CellTox Green Cytotoxicity Assay to monitor cytotoxicity in HEK293 cells - 8 hour (AID 1224884). Note: nearly all actives have a fitted effect of over 35% in size. To be noted: CellTox Green fluorescence; series mostly up to 76.8 µM. The gist of the method: as §2
Assay [6] in a line: qHTS RealTime-Glo MT Cell Viability Assay in HepG2 cells - 16 hour (AID 1224885). Note: nearly all actives have a fitted effect of over 50% in size. Note: potency is the fitted concentration of half-maximal effect. Conditions: RealTime-Glo luminescence; series mostly up to 76.8 µM. A digest of the protocol: (§4)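 HepG2 suspension premixed with RealTime-Glo reagents is plated at 600 cells per well and left 5 h at 37 C/5% CO2. Compounds in DMSO then go in, and bioluminescence reflecting viable cell number is recorded over 40 h.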

A short description of assay [7]: qHTS RealTime-Glo MT Cell Viability Assay in HEK293 cells - 24 hour (AID 1224886). Note: nearly all actives have a fitted effect of over 50% in size. Note: potency is the fitted concentration of half-maximal effect. Conditions: RealTime-Glo luminescence; series mostly up to 76.8 µM. A digest of the protocol: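 Reads taken at 0, 8, 16, 24, 32 and 40 h from the same wells. HEK293 cells (600/well) carried RealTime-Glo reagents from seeding, with compound added after a 5 h settle at 37 C.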
Assay [8] in a line: qHTS RealTime-Glo MT Cell Viability Assay in HEK293 cells - 8 hour (AID 1224887). Note: top concentration of the series differs between compounds; nearly all actives have a fitted effect of over 50% in size. Conditions: RealTime-Glo luminescence; series mostly up to 76.8 µM. A digest of the protocol:
as §1

Assay [9] in a line: A CellTox Green Cytotoxicity Assay to monitor cytotoxicity in HEK293 cells - 16 hour (AID 1224888). Note: nearly all actives have a fitted effect of over 35% in size. Conditions: CellTox Green fluorescence; series mostly up to 76.8 µM. The gist of the method: as §2
Assay [10] can be described thus: qHTS RealTime-Glo MT Cell Viability Assay in HepG2 cells - 0 hour (AID 1224889). Note: nearly all actives have a fitted effect of over 50% in size. Conditions: RealTime-Glo luminescence; series mostly up to 76.8 µM. The gist of the method:
as §4

Where “and” joins values, the source holds several entries; their conditions need not be identical. Equal values may be shown once. Records with an inconclusive call do not appear. More than one record can exist for a structure, and the calls need not agree. Calls of active or inactive are those of the source. Calls come from the whole dose curve; as a rule, active = well fitted curve in the direction sought with a large enough effect in the repeat runs; inconclusive = weak or mixed curves; inactive = no such curve, though single readings can be large; an effect the other way counts as inactive or inconclusive.

As for `O=C(OCC1CCC2OC2C1)C1CCC2OC2C1` (configuration not stated), the outcome in assay [1], in [3] and in assay [5] was inactive. Further, the Potency result in assay [2], in [4], in [6], in assay [7], in assay [8] and in [9] was “inactive” in each case. The Potency entry in [10] is “inactive”.

On to `CC(C)CC(=O)CC(C)CC(C)C` (configuration not stated), for which the molecule was classed as inactive in assay [1], in assay [3] and in [5]. The Potency entry in [2], in assay [4], in [6], in assay [8], in [9] and in [10] was “inactive” in each case. Besides, the Potency entry in [7] was “inactive and 19.5 µM (active)”.

Turning to `Cc1ccc([N+](=O)[O-])cc1S(=O)(=O)O`, the molecule was called inactive in assay [1], in assay [3] and in assay [5]. In addition, the Potency entry in assay [2], in assay [4], in assay [6], in assay [7], in [8] and in assay [9] was “inactive” in each case. Moreover, in assay [10], the Potency entry was “inactive”.

With `CCCCCCO`, the molecule was classed as inactive in assay [1], in assay [3] and in assay [5]. The Potency result in [2], in [4], in [6], in assay [7], in [8] and in assay [9] was “inactive” in each case. The Potency entry in [10] was “inactive”.

On to `Brc1ccc(Br)c(Br)c1`, for which the molecule was called inactive in [1], in [3] and in assay [5]. The Potency result in assay [4], in assay [6], in assay [7], in [8], in [9] and in assay [10] was “inactive” in each case.

For `O=C(O)Cn1c(=O)n(Cc2ccc(Br)cc2F)c(=O)c2ccc(Cl)cc21`, the molecule was called inactive in assay [1], in assay [3] and in assay [5]. Besides, the Potency result in [2], in assay [4], in assay [9] and in [10] was “inactive” each time. Moreover, the Potency in [6] was 24.5 µM (active).

The record behind these values is PubChem BioAssay (Tox21).
